Experimental findings from PubChem BioAssay (Tox21) are described below.

SMILES strings stand for the structures. Values joined by “and” are separate entries in the source; they are usually repeats but may differ in a detail not shown here. Identical values can stand only once. Inconclusive results are not listed. Active and inactive are the calls of the source. Unless noted, calls follow the shape of the dose curve; as a rule, active = well fitted curve in the direction sought with a large enough effect in the repeat runs; inconclusive = weak or mixed curves; inactive = no such curve, though single readings can be large; an effect the other way counts as inactive or inconclusive.

A short description of test [1]: qHTS assay for small molecules that induce genotoxicity in human embryonic kidney cells expressing luciferase-tagged ATAD5 (AID 651632). Also: nearly all actives have a fitted effect of over 15% in size. The essentials:
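Quantitative HTS in HEK293T expressing luciferase-tagged ATAD5, whose levels rise upon DNA damage. Exposure ran 16 hr at 37C and 5% CO2, with luminescence read 30 min after Amplite addition at room temperature.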
(Quantitative high-throughput screening tests each substance at several concentrations.)

Test [2] can be described thus: qHTS assay for small molecule agonists of the p53 signaling pathway - cell viability (AID 651633; calls by dose curve; also: nearly all actives have a fitted effect of over 30% in size; also: potency is read from the fitted curve at half-maximal effect). Summed up:
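p53RE-bla cells were treated with compound for 16 hours at 37 C. Cytotoxicity was then measured as CellTiter-Glo luminescence after 30 min at room temperature.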

A short description of test [3]: qHTS assay for small molecules that induce genotoxicity in human embryonic kidney cells expressing luciferase-tagged ATAD5 - cell viability (AID 651634; calls by dose curve; also: nearly all actives have a fitted effect of over 25% in size). The essentials:
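After 15.5 hr incubation with compound at 37C, 5% CO2, HEK293T ATAD5-luciferase cells received CellTiter-Fluor reagent; fluorescence intensity was quantified following 30 min at 37C.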

The nature of test [4]: qHTS assay for small molecule disruptors of the mitochondrial membrane potential - cell viability (AID 720634; calls by dose curve; also: nearly all actives have a fitted effect of over 20% in size; also: potency is read from the fitted curve at half-maximal effect). Summed up: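 ATP-based luminescent viability readout (CellTiter-Glo, 30 min, room temperature) in HepG2 cells multiplexed with the m-MPI membrane potential dye; compound exposure lasted 1 hr at 37 C.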
Test [5] can be described thus: qHTS assay for small molecule disruptors of the mitochondrial membrane potential (AID 720635). Also: potency is read from the fitted curve at half-maximal effect. Summed up: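 HepG2 cells exposed to compound 1 hr at 37C, then Mito-MPS dye 30 min. Ratio read of aggregate (540/590 nm) versus monomer (490/535 nm) fluorescence.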
The nature of test [6]: qHTS assay to test for compound auto fluorescence at 590 nm (red) in HepG2 cells (AID 720674). The essentials:
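HepG2 cells, 2,000 per well in MEM with 10% FBS, attached overnight at 37 C, then got 23 nL compound or DMSO. After 1 hr at 37 C, 5% CO2, red fluorescence was read at 540/590 nm against Rose Bengal sodium as reference.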

Test [7] in a line: qHTS assay to test for compound auto fluorescence at 535 nm (green) in HepG2 cells (AID 720675).
Test [8] is described as follows: qHTS assay to test for compound auto fluorescence at 460 nm (blue) in HEK293 cells (AID 720678). Summed up: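 Cells were seeded and left to adhere for 4-5 hr at 37C. Compounds were then pin-transferred. After an overnight incubation at 37C under 5% CO2, intrinsic fluorescence at 405/460 nm was measured and referenced to triamterene.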
Test [9] can be described thus: qHTS assay to test for compound auto fluorescence at 590 nm (red) in HEK293 cells (AID 720679). The essentials: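 Each well held 2,000 HEK293 cells in medium containing 10% dialyzed FBS. Following 4-5 hr attachment at 37C, 23 nL test compound or DMSO was added; plates sat overnight, and red fluorescence (540/590nm) was recorded.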
The nature of test [10]: qHTS assay to test for compound auto fluorescence at 535 nm (green) in HEK293 cells (AID 720680).
A short description of test [11]: qHTS assay to test for compound auto fluorescence at 460 nm (blue) in HEK293 cell free culture (AID 720681). The essentials: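 Compounds were added to cell-free DMEM with 10% FBS and fluorescence read directly. The blue channel used 405 nm excitation and 460 nm emission, with triamterene as the reference fluorophore.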
Test [12] is described as follows: qHTS assay to test for compound auto fluorescence at 535 nm (green) in HEK293 cell free culture (AID 720682). Summed up: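 DMEM + 10% FBS, cell-free; cpd or DMSO pinned in; Ex485/Em535 read; output as fluorescein-equivalent signal.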
The nature of test [13]: qHTS assay to test for compound auto fluorescence at 590 nm (red) in HEK293 cell free culture (AID 720683). Summed up:
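Cell-free wells of DMEM with 10% FBS received compound, and intrinsic fluorescence was read at excitation/emission 540/590 nm. Values expressed as equivalence to Rose Bengal sodium.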

Test [14] can be described thus: qHTS assay to test for compound auto fluorescence at 590 nm (red) in HepG2 cell free culture (AID 720684). Summed up:
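Auto fluorescence equivalency versus Rose Bengal sodium, red channel Ex/Em 540/590 nm; compounds in cell-free MEM/10% FBS; DMSO vehicle control.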

Test [15] can be described thus: qHTS assay to test for compound auto fluorescence at 460 nm (blue) in HepG2 cell free culture (AID 720685). The essentials:
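Cell-free plates of MEM plus 10% FBS received 23 nL compound or DMSO vehicle; blue-channel (405/460 nm) intensity scored against triamterene as reference fluorophore.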

The nature of test [16]: qHTS assay to test for compound auto fluorescence at 535 nm (green) in HepG2 cell free culture (AID 720686).
Test [17] is described as follows: qHTS assay to test for compound auto fluorescence at 460 nm (blue) in HepG2 cells (AID 720687). The essentials: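 HepG2 cells in MEM with 10% FBS, attached overnight at 37 C, were exposed to compound or DMSO for 1 hr at 37 C, 5% CO2. Blue fluorescence was read at 405/460 nm, with triamterene as reference fluorophore.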
Test [18] addresses Glucocorticoid receptor (Homo sapiens) (UniProt P04150). The test is described as follows: qHTS assay to identify small molecule agonists of the glucocorticoid receptor (GR) signaling pathway (AID 720691; active = well fitted activation curve with a large enough effect in the signal ratio in the repeat runs, not every such curve was filed as active; the % refers to the signal ratio). Summed up: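 Cells: GR-bla HeLa, endogenous GR with stably integrated GRE-beta-lactamase reporter. Treatment 18 h, 37 C, compounds delivered in DMSO. Detection via LiveBLAzer B/G FRET substrate, 2 h RT, fluorescence intensity.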

Test [19] shares this target. As to the kind of experiment: qHTS assay to identify small molecule antagonists of the glucocorticoid receptor (GR) signaling pathway (AID 720692; active = well fitted inhibition curve with a large enough effect in the signal ratio in the repeat runs, not every such curve was filed as active; the % refers to the signal ratio). Summed up:
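Quantitative HTS in antagonist format: HeLa cells expressing endogenous GR and a stably integrated GRE-bla reporter, stimulated with 5 nM dexamethasone (final) alongside test compounds for 18 h.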

Chain of Glucocorticoid receptor (Homo sapiens) (P04150 whole entry, looked up): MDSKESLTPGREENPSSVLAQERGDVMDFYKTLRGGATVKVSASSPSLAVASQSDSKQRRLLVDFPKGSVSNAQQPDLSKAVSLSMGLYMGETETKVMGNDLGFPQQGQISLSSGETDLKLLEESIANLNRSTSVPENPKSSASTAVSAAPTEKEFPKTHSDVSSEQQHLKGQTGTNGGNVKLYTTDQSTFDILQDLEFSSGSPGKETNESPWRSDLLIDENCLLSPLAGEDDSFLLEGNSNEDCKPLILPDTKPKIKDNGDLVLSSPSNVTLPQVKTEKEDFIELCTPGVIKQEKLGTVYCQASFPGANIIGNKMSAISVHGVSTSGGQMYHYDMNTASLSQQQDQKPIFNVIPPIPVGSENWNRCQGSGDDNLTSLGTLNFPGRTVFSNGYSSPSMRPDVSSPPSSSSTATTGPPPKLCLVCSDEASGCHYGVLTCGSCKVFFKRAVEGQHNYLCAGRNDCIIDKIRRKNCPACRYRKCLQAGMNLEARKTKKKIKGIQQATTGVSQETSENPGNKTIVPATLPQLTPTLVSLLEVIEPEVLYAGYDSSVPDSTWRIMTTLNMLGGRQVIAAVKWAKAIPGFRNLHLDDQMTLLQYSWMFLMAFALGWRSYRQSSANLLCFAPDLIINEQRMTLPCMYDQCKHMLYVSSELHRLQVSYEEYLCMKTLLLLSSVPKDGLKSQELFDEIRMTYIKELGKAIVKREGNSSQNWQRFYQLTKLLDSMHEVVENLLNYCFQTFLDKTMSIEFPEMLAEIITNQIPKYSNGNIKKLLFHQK

As for `CCN(CC)C(=O)/C(Cl)=C(\C)OP(=O)(OC)OC`, the Potency result in test [1], in test [2], in test [3], in test [4], in test [5] and in [18] was “inactive” each time. Further, in test [19], the Potency entry is “inactive”. In addition, the molecule was called inactive in test [6], in test [7], in test [8], in [9], in [10] and in test [11]. Besides, the molecule was classed as inactive in [12], in [13], in test [14], in test [15], in [16] and in test [17].

For the molecule `Nc1ccc(-c2ccc(N)c(N)c2)cc1N`, the Potency entry in test [1], in test [3] and in [4] was “inactive” each time. The Potency in test [2] was 48.6 µM (active); in test [5] it was 216 nM (active) and 7.7 µM (active). Further, the call in [6], in [7], in test [8], in [9], in [10] and in test [11] was inactive. Moreover, the result in [12], in [14], in [15], in [16] and in test [17] was inactive.

Turning to `CNC(=O)N(C)c1nnc(C(C)(C)C)s1`, the Potency entry in test [1], in [2], in test [3] and in test [4] was “inactive” in each case. Moreover, the molecule was called inactive in [6], in [7], in test [8], in test [9], in test [10] and in test [11]. Further, the outcome in test [12], in [13], in test [14], in test [15], in test [16] and in test [17] was inactive.

As to `CCOc1cc(C=O)ccc1O`, the Potency result in test [1], in test [2], in test [3], in test [4], in test [5] and in test [18] was “inactive” in each case. In test [19], the Potency result was “inactive”. For the same molecule, the call in test [7], in test [8], in test [9], in [10], in test [11] and in [12] was inactive. Besides, the result in test [13], in test [14], in test [15], in test [16] and in test [17] was inactive.

Regarding `Nc1ccncc1`, the Potency entry in test [1], in [2], in test [3], in test [4] and in test [5] was “inactive” throughout. The molecule was called inactive in [6], in test [7], in [8], in test [9], in [10] and in [11]. For the same molecule, the result in test [12], in test [14], in test [15], in test [16] and in test [17] was inactive.

Consider `CCN(N=O)C(N)=O`, for which the Potency result in test [1], in test [2], in test [3], in test [4], in test [5] and in test [18] was “inactive” in each case. Further, the call in [6], in [7], in test [8], in test [9], in test [10] and in test [11] was inactive. The outcome in test [12], in test [14], in [15], in [16] and in test [17] was inactive.

Take `NCc1cccnc1`: the Potency entry in test [1], in test [2], in test [3], in [4] and in test [5] was “inactive” in each case. Further, the call in test [7], in [8], in [9], in test [10], in [11] and in test [12] was inactive. In addition, the molecule was classed as inactive in [13], in test [14], in test [15], in test [16] and in [17].

Turning to `Nc1c(Cl)cc([N+](=O)[O-])cc1Cl`, the Potency entry in test [1], in test [2], in test [3], in [18] and in [19] was “inactive” throughout. Also, the Potency in [4] was 24.3 µM (active); in test [5] it was 24.5 µM (active) and 4.33 µM (active). In addition, the outcome in test [8], in [9], in test [10], in test [11], in test [12] and in test [13] was inactive. Also, the result in [14], in test [15] and in test [17] was inactive.
